The results in this text go back to PubChem BioAssay (NCI).

Some test systems named below: NCI-H23 lung; NCI-H226 lung; NCI-H322M lung; HOP-62 NSCLC; NCI-H460 lung; NCI-H522 lung; A549/ATCC NSCLC; 786-0 renal; DU-145 prostate; MALME-3M melanoma; MDA-MB-231 breast; RXF 393 renal; SF-268 CNS; SF-295 CNS; SF-539 CNS; UACC-257 melanoma; M14 melanoma; HCT-15 colon; K-562 leukemia.
What all share (experiment): NCI-60 one-dose screen, 48 h (100 = growth as untreated, 0 = no growth, -100 = all killed)
Conditions in all cases: 10 µM unless noted

Each structure is given as a SMILES string. About 83,000 compounds went through this panel and 20% of them were active in at least one assay; those are over-represented in the sample as a whole.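 Method: cells in 96-well plates; compound added at one concentration; 48 h incubation; percent growth measured; values under 10 scored active.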 A number with no mark means an inactive call. Active and inactive are the calls of the source.

Consider `COc1cc2c(cc1OC)C1CCN3C(=O)CCC3N1CC2` (configuration not stated), for which the growth is 99.3% in the assay on NCI-H23 lung; 113% with NCI-H226 lung; 124% with NCI-H322M lung; 121% in the assay on HOP-62 NSCLC; 107% in the assay on NCI-H460 lung; 107% in the assay on NCI-H522 lung. Further, the growth is 113% in the assay with A549/ATCC NSCLC; 103% in the assay on 786-0 renal; 111% in the assay with DU-145 prostate; 117% in the assay with MALME-3M melanoma; 116% in the assay on MDA-MB-231 breast; 106% in the assay with RXF 393 renal. For the same compound, the growth with SF-268 CNS was 103%; in the assay with SF-295 CNS, 113%; in the assay on SF-539 CNS it was 118%; in the assay with UACC-257 melanoma, 108%; with M14 melanoma it was 116%; in the assay on HCT-15 colon, 110%.

Consider `Oc1ccc(Cc2ccc(O)c(C3CC(c4ccc(Cl)cc4)=NN3)c2)cc1C1CC(c2ccc(Cl)cc2)=NN1` (configuration not stated), for which the growth was 17.4% in the assay with NCI-H23 lung; 53.6% with NCI-H226 lung; 7.95% (active) with NCI-H322M lung; 31.6% in the assay on HOP-62 NSCLC; 4.56% (active) with NCI-H460 lung; -6.56% (active) in the assay on NCI-H522 lung. The growth was 14.7% with A549/ATCC NSCLC; 18.2% in the assay on 786-0 renal; 32.6% in the assay on DU-145 prostate; 29.7% in the assay on MALME-3M melanoma; 12.7% with MDA-MB-231 breast; 66.5% in the assay on RXF 393 renal. For the same compound, the growth in the assay on SF-268 CNS is 29.8%; with SF-295 CNS, -26.9% (active); with SF-539 CNS, 40.7%; in the assay on UACC-257 melanoma, 23.7%; in the assay with M14 melanoma, 24.5%; in the assay with HCT-15 colon it was 17.2%.

As to `C=C(C)[C@H]1CC/C(C)=C/CC[C@]2(C)O[C@H]2CC/C(COC(C)=O)=C\C1=O`, the growth in the assay with NCI-H23 lung is 103%; with NCI-H226 lung, 130%; with NCI-H322M lung, 87.3%; in the assay with HOP-62 NSCLC, 102%; in the assay on NCI-H460 lung, 116%; with NCI-H522 lung it was 109%. Further, the growth is 37.7% in the assay with A549/ATCC NSCLC; 92.1% in the assay on 786-0 renal; 140% in the assay on DU-145 prostate; 95.8% in the assay with K-562 leukemia; 98.4% in the assay with MDA-MB-231 breast; 105% in the assay with RXF 393 renal. Besides, the growth with SF-268 CNS was 115%; in the assay on SF-539 CNS, 117%; in the assay on UACC-257 melanoma, 128%; in the assay on M14 melanoma, 105%; in the assay on HCT-15 colon it was 109%.

In the case of `C=C(C)[C@@H]1C/C=C(/C=O)CC[C@@H]2O[C@@]2(C)CC/C=C(\C)CC1`, the growth in the assay with NCI-H23 lung was 116%; with NCI-H226 lung it was 98.9%; in the assay with NCI-H322M lung, 91%; in the assay with HOP-62 NSCLC, 110%; with NCI-H460 lung, 98.7%; in the assay on NCI-H522 lung, 186%. For the same compound, the growth was 104% in the assay on A549/ATCC NSCLC; 106% in the assay on 786-0 renal; 112% with DU-145 prostate; 136% with K-562 leukemia; 111% in the assay with MDA-MB-231 breast; 104% in the assay on RXF 393 renal. For the same compound, the growth with SF-268 CNS was 112%; with SF-539 CNS it was 105%; with UACC-257 melanoma it was 141%; in the assay with M14 melanoma, 115%; with HCT-15 colon, 105%.

With `Oc1[nH]c2ccc(Cl)cc2c1/C=c1/ccc2c(c1)N=C(c1ccc(C(F)(F)F)cc1)N=2`, the growth with NCI-H23 lung is 67.2%; with NCI-H226 lung, 88.7%; with NCI-H322M lung it was 84.3%; with HOP-62 NSCLC, 71.5%; in the assay with NCI-H460 lung it was 39.2%; in the assay on NCI-H522 lung, 45.7%. Moreover, the growth with A549/ATCC NSCLC is 70.5%; with 786-0 renal, 16.7%; in the assay on DU-145 prostate it was 70%; in the assay with K-562 leukemia, 26.9%; with MALME-3M melanoma, 69.2%; in the assay with MDA-MB-231 breast it was 83.4%. The growth with RXF 393 renal was 5.23% (active); with SF-295 CNS it was 40.9%; with SF-539 CNS, 80.1%; with UACC-257 melanoma, 66%; in the assay with M14 melanoma, 54.4%; in the assay with HCT-15 colon, 54.1%.

Consider `O=C1Cc2cc(CCn3cncn3)c(Cl)cc2N1`, for which the growth is 24.1% with NCI-H23 lung; 74.8% in the assay on NCI-H226 lung; 92.7% with NCI-H322M lung; 69.6% in the assay with HOP-62 NSCLC; 83.9% in the assay with NCI-H460 lung; 32.8% with NCI-H522 lung. Besides, the growth was 59.8% in the assay on A549/ATCC NSCLC; 94.7% in the assay on 786-0 renal; 96.5% in the assay with DU-145 prostate; 93.8% in the assay with MALME-3M melanoma; 56% in the assay with MDA-MB-231 breast; 62% in the assay with RXF 393 renal. For the same compound, the growth in the assay with SF-268 CNS is 110%; with SF-295 CNS it was 69.3%; with UACC-257 melanoma, 51.7%; in the assay with M14 melanoma, 24%; with HCT-15 colon, 54.6%.

In the case of `CNc1ccc(CSc2ccc(Cl)cc2)cc1`, the growth in the assay on NCI-H23 lung is 108%; in the assay on NCI-H226 lung, 84.6%; with NCI-H322M lung, 123%; in the assay with HOP-62 NSCLC, 87.4%; with NCI-H460 lung, 105%; in the assay with NCI-H522 lung it was 75.6%. Also, the growth is 93.6% in the assay on A549/ATCC NSCLC; 71% in the assay on 786-0 renal; 127% in the assay on DU-145 prostate; 82% in the assay on K-562 leukemia; 103% with MDA-MB-231 breast; 111% with RXF 393 renal. In addition, the growth in the assay with SF-268 CNS is 96.3%; with SF-539 CNS, 98.2%; with UACC-257 melanoma it was 97.4%; in the assay on M14 melanoma, 103%; in the assay with HCT-15 colon, 94.8%.

With `Cc1c(C(N)=O)sc2ncn(CC(=O)Nc3ccc(Cl)cc3)c(=O)c12`, the growth in the assay on NCI-H23 lung was 110%; with NCI-H226 lung, 105%; in the assay with NCI-H322M lung it was 114%; in the assay with HOP-62 NSCLC, 97%; in the assay on NCI-H460 lung it was 110%; in the assay with NCI-H522 lung, 141%. The growth in the assay on A549/ATCC NSCLC is 106%; with 786-0 renal, 104%; in the assay on DU-145 prostate it was 126%; with K-562 leukemia, 96.8%; with MDA-MB-231 breast, 108%; with RXF 393 renal, 105%. Also, the growth is 119% with SF-268 CNS; 108% in the assay with SF-539 CNS; 148% in the assay with UACC-257 melanoma; 103% in the assay on M14 melanoma; 117% in the assay on HCT-15 colon.

Regarding `CSc1nc2c(c(=O)n1C)C(c1ccccc1)C1=C(N2)/C(=C/c2ccccc2)CCC1` (configuration not stated), the growth in the assay on NCI-H23 lung is 54.8%; in the assay on NCI-H226 lung, 74.1%; in the assay on NCI-H322M lung, 86%; with HOP-62 NSCLC, 94.3%; with NCI-H460 lung it was 54.3%; in the assay with NCI-H522 lung, 24.5%. For the same compound, the growth with A549/ATCC NSCLC was 86.2%; in the assay on 786-0 renal it was 54.6%; with DU-145 prostate it was 72.2%; with MALME-3M melanoma, 70.4%; with MDA-MB-231 breast it was 53.5%; in the assay with RXF 393 renal, 36.9%. The growth in the assay on SF-268 CNS was 62.6%; in the assay on SF-295 CNS it was 7.45% (active); with SF-539 CNS, 63.4%; in the assay on UACC-257 melanoma, 52.2%; in the assay on M14 melanoma it was 65.9%; in the assay with HCT-15 colon it was 58.9%.
